# Compound activity (PubChem BioAssay)
# D2 ag-1: agonists of human D2 dopamine receptor (beta-arrestin); DiscoveRx PathHunter D2 beta-arrestin, luminescence, 90 min; 100% = 57 uM dopamine signal; activation, % (no concentration beside the values); 360,000 tested, 0.084% active; AID 624465; in the data active means activation above about 40%; inconclusive means between about 15% and that limit
#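 Agonist mode: compounds alone added to overnight-plated D2 PathHunter cells for 90 min at 37 C, with 57 uM final dopamine (EC100) defining full response. Beta-arrestin recruitment detected by chemiluminescent reagent, read after 1 h at ambient temperature.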
# D2 ag-2: activates the human D2 dopamine receptor; AID 485358; activation, % at 2 µM; P14416; 340,000 tested, 0.53% active; HEK293 T-REx D2 cells, calcium flux agonist mode;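 active means activation over 3 SD above normal in the single-dose calcium agonist read, cut at about 30% in these data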; further: 0% is about no effect
#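 In this primary screen, compounds producing a positive calcium signal within 180 s of addition to tetracycline-induced, force-coupled HEK293 Trex D2 cells are flagged; cells are dye-loaded with a no-wash calcium kit beforehand.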
# D2 antagonist: antagonizes the human D2 dopamine receptor; P14416; HEK293 TREx D2 cells, calcium flux, dopamine EC80; inhibition, % at 10 µM; 340,000 tested, 2% active; AID 485344; in the data active means inhibition above about 30%; inactive means below that, where a call was filed; further: 0% is about no effect
#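 Dopamine at EC80 is the agonist stimulus; test compounds precede it by 180 s. Calcium flux read kinetically in a force-coupled, inducible HEK293 T-REx D2 cell line.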
# D2 PAM-1: D2 dopamine receptor (human) potentiation; AID 485347; P14416; 340,000 tested, 0.34% active; HEK293 T-REx D2, calcium flux, EC20 dopamine potentiation; potentiation, % at 10 µM;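 active means potentiation over 3 SD above the plate norm, cut at about 30% in these data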; further: 0% is about no effect
#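 Tetracycline-induced Hek293 Trex D2 cells, force-coupled to calcium, loaded with no-wash calcium dye. Compound added with 180 s kinetic read for agonism, then EC20 dopamine and a further 180 s read for potentiation.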
# D2 PAM-2: potentiates the human D2 dopamine receptor allosterically; potentiation, % (test concentration not listed); P14416; 360,000 tested, 0.23% active; DiscoveRx D2 beta-arrestin cells, luminescence, 90 min; 100% = 57 uM dopamine signal; AID 624464; in the data active means potentiation above about 50%; inconclusive means mostly about 30% to 49%
#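 PathHunter D2 cells, attached overnight at 37 deg C, received compound in DMSO plus dopamine at EC20 (50 nM final) for 90 min at 37 deg C. Beta-arrestin recruitment was read as luminescence after 1 h with detection reagent at ambient temperature.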
# D3 arrestin ag: D3 receptor agonism confirmed, beta-arrestin readout; shares compounds with D2 ag-2; DiscoveRx D3 beta-arrestin cells, luminescence, 90 min; Potency, µM (top dose mostly 76.9 µM), inactives show at the highest dose activation, hits mostly activators; 2,300 tested, 4% active;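 further: potency means the concentration at half of the fitted maximal effect; 100% = dopamine control response; nearly all actives have a fitted effect of over 70% in size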
# Target sequence (P35462 whole entry, looked up): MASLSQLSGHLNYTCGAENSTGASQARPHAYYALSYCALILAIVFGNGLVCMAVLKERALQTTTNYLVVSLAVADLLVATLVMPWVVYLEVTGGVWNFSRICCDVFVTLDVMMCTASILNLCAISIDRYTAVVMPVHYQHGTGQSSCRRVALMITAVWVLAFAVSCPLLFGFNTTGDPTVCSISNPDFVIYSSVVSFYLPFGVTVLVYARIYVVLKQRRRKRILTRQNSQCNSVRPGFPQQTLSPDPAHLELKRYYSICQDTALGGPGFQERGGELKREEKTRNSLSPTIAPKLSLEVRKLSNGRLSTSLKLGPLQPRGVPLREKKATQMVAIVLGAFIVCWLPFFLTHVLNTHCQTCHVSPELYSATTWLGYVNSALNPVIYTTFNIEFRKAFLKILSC
# D2 ag-3: counter-screen for D3 agonists: human D2 dopamine receptor agonism | shares compounds with D2 ag-2 | DiscoveRx PathHunter D2 beta-arrestin, luminescence, 90 min; response scale: percent relative to full dopamine signal | Potency, µM (series often up to 76.9 µM), for inactives: at the highest dose activation, actives largely listed as activators | 2,300 tested, 5.9% active | AID 720507; further: potency means the concentration at half of the fitted maximal effect; % of control where 0% means no effect; nearly all actives have a fitted effect of over 70% in size
# * marks the source's active call; other numbers are inactive results; ? = inconclusive; / = no result given. This is a sample that favours compounds with a hit; in the whole collection about 2.4% have one here. Unless noted, the call rests on the fitted dose curve; in most records, active means well fitted activation curve with a large enough effect; inconclusive means small, poorly fitted or top-dose-only effect; inactive means flat fitted curve, though single readings scatter.
SMILES,D2 ag-1,D2 ag-2,D2 antagonist,D2 PAM-1,D2 PAM-2,D3 arrestin ag,D2 ag-3
CCOc1ccc(NC(=O)CCc2nnc3n(C)c(=O)c4sccc4n23)cc1,/,0,/,7,/,/,/
COc1cccc(OCC(O)CN2CCC(Cc3ccccc3)CC2)c1 (stereo not given),-1,10,-10,-25,-33,/,/
CN1CCN(c2ccc(NC(=O)c3ccc(Br)o3)cc2)CC1,-1,1,9,-4,0,/,/
O=C(CN1C(=O)CSc2ccc(S(=O)(=O)N3CCOCC3)cc21)NCCCN1CCOCC1,0,0,9,6,-6,/,/
CCC(C)N(CCNC(=O)c1ccc2c(c1)NC(=O)c1ccccc1S2)C1CCCCC1 (stereo not given),-6,/,/,-28,-32,-11%,-3%
Cc1ccc(-c2onc(C)c2C)cc1S(=O)(=O)NCc1ccco1,/,0,/,-6,/,/,/
O=C(Nc1c[nH]c(=O)[nH]c1=O)c1ccccc1Br,-1,0,7,6,-3,/,/
O=C(Nc1ccccc1C(F)(F)F)N1CCN(c2ccccn2)CC1,-5,50*,19,-16,-1,0%,5%
COc1ccc2cc(C(=O)C3CCCN(Cc4cnc(N5CCOCC5)s4)C3)ccc2c1 (stereo not given),0,36*,-4,-14,-5,-9%,0%
CCCC(=O)N1CCc2cc(OC)c(OC)cc2C1COc1ccc2c(C)cc(=O)oc2c1 (stereo not given),/,-1,/,19,/,/,/
Cc1ccc2nc(COc3cccc(NC(=O)COc4ccc(F)cc4)c3)cc(=O)n2c1,/,1,/,6,/,/,/
O=C1c2ccccc2C(=O)N1Cc1ccco1,-1,0,-2,1,-17,/,/
Cc1ccc(CN=c2c([N+](=O)[O-])nn(-c3ccc(Cl)cc3)n2O)cc1,1,-1,11,2,5,/,/
Cc1cc(=O)oc2cc(OCC(O)CN3CCN(c4ccccc4)CC3)ccc12 (stereo not given),52*,90*,72*,-30,30,-4%,?
COc1ccccc1N1CCN(Cc2cccs2)CC1,-1,18,83*,-19,-26,-27%,-3%
Cc1cc(=O)oc2cc(OC(C)C(=O)Nc3nccs3)ccc12 (stereo not given),-3,/,/,/,-1,-3%,-5%
Cc1ccc(S(=O)(=O)N2CCN(CCOc3ccccc3)CC2)cc1,8,50*,16,-24,-16,26%,10%
O=C(NCc1cccnc1)C(=O)NCC(c1ccco1)N1CCN(c2ccccc2F)CC1 (stereo not given),41*,63*,-18,-21,6,-4%,?
Cc1cc(=O)oc(C)c1C(=O)NCCCN1CCN(c2ccccc2F)CC1,6,58*,47*,-33,-10,?,9%
CC1CC(C)CN(CC(O)COC2CC(C)CC(C)(C)C2)C1 (stereo not given),-5,/,/,/,-24,/,/
Cc1ccc(NC(=O)CN2C(=O)COc3ccc(S(=O)(=O)N4CCCCCC4)cc32)cc1Cl,/,-1,/,1,/,/,/
O=C(NCCN1CCN(c2ccccc2)CC1)c1ccccc1F,?,79*,72*,-28,-17,?,15%
CCCCc1c(O)nc(N2CCN(Cc3ccccc3)CC2)[nH]c1=O,0,/,/,/,-6,/,/
COC(=O)C1CCN(Cc2cc(=O)oc3cc(OC)ccc23)CC1,10,56*,0,-13,-1,?,?
Nc1c2c(nc3ccn(-c4ccccc4)c(=O)c13)CCCCC2,-1,1,6,-11,-16,/,/
SMILES,D2 ag-1,D2 ag-2,D2 antagonist,D2 PAM-1,D2 PAM-2,D3 arrestin ag,D2 ag-3
Cn1c(CCN2CCN(c3ccccn3)CC2)nc2cc(NS(=O)(=O)c3ccc(Cl)cc3)ccc21,13,0,74*,-5,-22,16%,?
CC(=O)c1cccc(NC(=O)c2nc3ccccc3nc2N2CCCCC2)c1,/,/,/,-6,/,/,/
CC(OC(=O)/C=C/c1ccco1)C(=O)NC1CCCCC1C (stereo not given),-1,0,5,11,-1,-2%,-4%
NC(=O)c1ccc(SCC(=O)OCC(=O)NC2CCCCCCC2)c([N+](=O)[O-])c1,10,0,10,4,0,14%,0%
O=C(NCCc1ccc(Cl)cc1)c1ccc(CS(=O)Cc2cccc(Cl)c2)o1 (stereo not given),/,-1,/,-8,/,/,/
NC(=O)c1ccc(NC(=O)CN2CCN(c3ccc(Cl)cc3)CC2)cc1,-4,/,/,6,-2,/,/
O=C(c1oc(=O)c2ccccc2c1-c1ccccc1)N1CCC(O)CC1,-9,-1,24,4,-8,-8%,-6%
COc1ccc(-c2cc(OC(=O)c3ccccc3Cl)c3c(C)oc(C)c3c(=O)c2)cc1OC,/,-1,/,5,/,/,/
O=C(Nc1ccc(C(F)(F)F)cc1[N+](=O)[O-])O[C@H]1[C@H](Cc2ccccc2)NS(=O)(=O)[C@H]2C[C@@H]3C=C[C@]12O3,?,44*,-3,-23,11,12%,13%
CCCCNCCCOc1cccc(Cl)c1Cl,3,49*,87*,-35,-11,11%,12%
CC(C)C1C(=O)Nc2ccc(S(=O)(=O)NCCc3ccc(Cl)cc3)cc21 (stereo not given),/,1,/,5,/,/,/
O=C(c1ccnc(Cl)c1)N1CCCC(N2CCN(c3ccccc3F)CC2)C1 (stereo not given),3,24,25,-6,0,19%,19%
CC(=O)c1c(C)[nH]c(C(=O)OCC(=O)Nc2nnc(-c3ccccc3)o2)c1C,5,0,35*,-2,2,2%,-2%
CN(Cc1ccccc1)C(=O)Cn1c(=O)c2cccn2c2ccc(F)cc21,/,0,/,6,/,/,/
O=C(Nn1cnc2ccccc2c1=O)c1ccc(Br)cc1,0,43*,26,-12,-2,29%,10%
Cc1cccc(NC(=O)COc2coc(CN3CCN(c4ccccc4)CC3)cc2=O)c1C,?,43*,5,-14,-3,-4%,24%
Cc1ccc(S(=O)(=O)NCCC(=O)N2CCN(S(=O)(=O)c3ccccc3)CC2)cc1C,-9,0,18,-9,-3,/,/
O=S(=O)(c1ccc(OCC(O)CN2CCN(c3ccc(F)cc3)CC2)cc1)N1CCOCC1 (stereo not given),13,76*,67*,-17,-10,8%,?
CCN(CC)CCN(C)C1CCC(c2ccccc2)CC1 (stereo not given),-2,46*,-7,-18,-16,-5%,3%
CSc1ccc(CCNC(=O)C2CCN(c3ncnc4c3nc3n4CCCCC3)CC2)cc1,/,-1,/,5,/,/,/
